# Several values for one entry are separate records, joined by “and”; a condition that tells them apart may be missing. Identical values can stand only once.
# Target: Solute carrier family 2, facilitated glucose transporter member 1 (Homo sapiens) (UniProt P11166)
# Experiment: ST_JUDE_LEISH: Cytotoxicity at 2uM final concentration against transgenic Leishmania Mexicana promastigotes LmGLUT1 that are glucose transport deficient and complemented with the human glucose transporter GLUT1. Activity is measured by DNA content using SYBR green in vitro
# Assay type: functional
# Chain of Solute carrier family 2, facilitated glucose transporter member 1 (Homo sapiens) (P11166 whole entry): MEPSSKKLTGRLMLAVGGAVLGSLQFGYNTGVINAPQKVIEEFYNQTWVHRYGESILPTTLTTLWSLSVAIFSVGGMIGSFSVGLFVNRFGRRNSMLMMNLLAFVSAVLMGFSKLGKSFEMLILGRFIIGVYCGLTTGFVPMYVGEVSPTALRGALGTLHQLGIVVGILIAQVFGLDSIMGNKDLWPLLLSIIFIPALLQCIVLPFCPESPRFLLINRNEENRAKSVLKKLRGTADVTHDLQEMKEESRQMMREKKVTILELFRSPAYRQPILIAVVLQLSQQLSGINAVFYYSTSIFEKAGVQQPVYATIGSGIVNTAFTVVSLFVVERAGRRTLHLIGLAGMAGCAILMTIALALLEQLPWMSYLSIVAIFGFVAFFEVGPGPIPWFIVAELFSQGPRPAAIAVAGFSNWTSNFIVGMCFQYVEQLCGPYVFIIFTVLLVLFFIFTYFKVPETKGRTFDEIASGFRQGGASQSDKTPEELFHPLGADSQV
row,SMILES,inhibition
1,COCCNCc1ccc(-c2ccc(CN(C(=O)NC3CCCCC3)C3CCN(Cc4ccccc4)CC3)cc2)cc1,2.65%
2,CCC1(C)CC(CCNCc2ccccc2O)(c2ccc(F)cc2)CCO1 (stereo not given),0.23%
3,CC[C@H]1CN2CC[C@H]1C[C@@H]2[C@H](O)c1ccnc2ccc(O)cc12,-0.84%
4,O=C(C=Cc1ccccc1O)N1CCC(CN2CCC(c3c[nH]c4ccccc34)CC2)CC1,2.59%
5,COc1ccc2[nH]cc(C3CC4CCC(C3)N4CCC3CCN(C(=O)/C=C/c4ccc(Cl)c(Cl)c4)CC3)c2c1 (stereo not given),-0.2%
6,COc1cccc(O)c1CNCC(O)c1cccc(C(F)(F)F)c1 (stereo not given),0.43%
7,CN(Cc1ccccc1)C1CCN(CCc2c[nH]c3ccc(F)cc23)CC1,6.41%
8,CCN(Cc1ccccc1)CC(O)c1ccc(Cl)c(Cl)c1 (stereo not given),0.91%
9,CCCc1ccc2c(c1O)CCC(N(CCC)CCC)C2 (stereo not given),2.32%
10,O=C(NC1CCC(CN2CCC(c3c[nH]c4ccccc34)CC2)CC1)c1csc(-c2cccc(Cl)c2Cl)n1 (stereo not given),5.32%
11,N#Cc1c(Cl)cccc1Oc1ccc(S(=O)(=O)N2CCC(CN3CCC(c4c[nH]c5ccccc45)CC3)CC2)cc1,1.64%
12,O=C(C=Cc1ccc(-c2ccccc2)cc1)NC1CCC(CN2CCC(c3c[nH]c4ccccc34)CC2)CC1 (stereo not given),6.41% and 5.7%
13,CC(Cc1ccc(OCCCCOc2ccccc2)cc1)NCCC1CCCN1C (stereo not given),103%
14,O=C(NC1CCC(CN2CCC(c3c[nH]c4ccccc34)CC2)CC1)c1cc2ccccc2s1 (stereo not given),-1.97% and 2.46%
15,O=C(/C=C/c1c(Cl)cccc1Cl)NC1CCC(CN2CCC(c3c[nH]c4ccccc34)CC2)CC1 (stereo not given),5.03% and 4.85%

# Reference: ChEMBL document CHEMBL3433997, “St. Jude Leishmania screening dataset” (2016)
